For 25 compounds, Potency and PLD induction results are on record in PubChem BioAssay (Tox21).

Assay [1] is described as follows: qHTS assay to identify aromatase inhibitors - cell viability counter screen (AID 743084).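 Also: cells stimulated with testosterone during compound exposure; nearly all actives have a fitted effect of over 55% in size.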
The target of assay [2] is Aryl hydrocarbon receptor (Homo sapiens) (UniProt P35869). Kind of assay: qHTS assay to identify small molecule that activate the aryl hydrocarbon receptor (AhR) signaling pathway (AID 743085). Also: nearly all actives have a fitted effect of over 15% in size. Also: potency is read from the fitted curve at half-maximal effect.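 As to activation: HG2L7.5c1 human HepG2 liver cells with stably integrated DRE-driven firefly reporter; series mostly up to about 70 µM.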 The gist of the method:
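Cell line HG2L7.5c1 (human hepatoma, 20× DRE-luc). Plated, 5 h 37C, compound/DMSO added, 24 h 37C. CellTiter-Fluor 30 min 37C → fluorescence; then ONE-Glo 30 min RT → luminescence.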

Assay [3] is described as follows: qHTS assay to identify small molecule that activate the aryl hydrocarbon receptor (AhR) signaling pathway - cell viability counter screen (AID 743086).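 Also: HepG2 liver cells carrying the AhR DRE luciferase reporter; series mostly up to about 70 µM; nearly all actives have a fitted effect of over 45% in size.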 The method in brief: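 HepG2-AhR-luc (HG2L7.5c1) cells, 4000/well, treated 24 h at 37 C with compound; viability measured as CellTiter-Fluor fluorescence after 30 min in the same wells as the luciferase read.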
A general note: Quantitative high-throughput screening tests each substance at several concentrations.

Assay [4] concerns the target Peroxisome proliferator-activated receptor gamma (Homo sapiens) (UniProt P37231). Put plainly: qHTS assay to identify small molecule agonists of the peroxisome proliferator-activated receptor gamma (PPARg) signaling pathway (AID 743094; active = well fitted activation curve with a large enough effect in the signal ratio in the repeat runs, not every such curve was filed as active; the % refers to the signal ratio). The method in brief:
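Following 5 h plating at 37C, PPARg-bla HEK293H cells receive compound or DMSO for 17 h; fluorescence intensity is recorded after LiveBLAzer B/G loading for 1 h at room temperature.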

Assay [5] in a line: qHTS assay to identify small molecule phospholipidosis (PLD) inducers (AID 1259344; active = well fitted curve in the direction sought with a large enough effect; an effect the other way counts as inactive or inconclusive). The gist of the method: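 HepG2 cells, 900/well, treated with compound plus LipidTOX Red for 24 h at 37 C; amiodarone positive and DMSO negative controls. Fixed with paraformaldehyde/Hoechst, then high-content imaging scored LipidTOX pit count and integrated intensity per well and per cell.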

SMILES strings stand for the structures. Records with an inconclusive call do not appear. Unmarked numbers belong to inactive results. Active and inactive are the calls of the source. Unless noted, calls follow the shape of the dose curve; as a rule, active = well fitted curve in the direction sought with a large enough effect in the repeat runs; inconclusive = weak or mixed curves; inactive = no such curve, though single readings can be large; an effect the other way counts as inactive or inconclusive. Positions of bridges follow the written chain, without caps; N, C: chain ends. Non-standard residues stand in square brackets, D forms with d. Residues, ends and D or L forms follow the SMILES beside them. Orn = NCCC[C@H](N)C(=O)O; Mpa = O=C(O)CCS
% is scaled to controls: 0 for no effect and ±100 for the full control effect.

Sequence of Aryl hydrocarbon receptor (Homo sapiens) (P35869 whole entry, looked up): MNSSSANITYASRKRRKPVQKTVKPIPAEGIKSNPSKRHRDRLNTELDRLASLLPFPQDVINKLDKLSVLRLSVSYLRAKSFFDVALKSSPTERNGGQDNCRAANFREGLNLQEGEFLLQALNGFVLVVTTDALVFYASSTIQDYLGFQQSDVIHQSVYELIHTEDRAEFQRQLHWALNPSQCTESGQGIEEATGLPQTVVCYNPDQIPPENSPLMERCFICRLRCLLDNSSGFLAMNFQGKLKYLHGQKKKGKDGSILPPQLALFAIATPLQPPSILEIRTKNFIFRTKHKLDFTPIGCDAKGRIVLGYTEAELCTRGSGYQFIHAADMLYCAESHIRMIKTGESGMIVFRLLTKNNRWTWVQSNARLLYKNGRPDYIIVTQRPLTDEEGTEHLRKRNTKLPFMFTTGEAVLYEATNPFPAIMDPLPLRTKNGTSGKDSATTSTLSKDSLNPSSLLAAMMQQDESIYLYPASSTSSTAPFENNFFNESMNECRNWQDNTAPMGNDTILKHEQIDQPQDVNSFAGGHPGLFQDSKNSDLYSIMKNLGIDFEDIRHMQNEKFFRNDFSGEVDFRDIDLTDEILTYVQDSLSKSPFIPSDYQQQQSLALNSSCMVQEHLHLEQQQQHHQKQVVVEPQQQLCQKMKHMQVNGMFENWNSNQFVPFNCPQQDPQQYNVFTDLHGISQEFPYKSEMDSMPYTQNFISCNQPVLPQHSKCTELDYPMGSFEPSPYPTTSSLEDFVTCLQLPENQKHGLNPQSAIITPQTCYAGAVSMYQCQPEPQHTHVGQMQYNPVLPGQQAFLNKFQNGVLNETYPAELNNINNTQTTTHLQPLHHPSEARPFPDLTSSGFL
Sequence of Peroxisome proliferator-activated receptor gamma (Homo sapiens) (P37231 whole entry, looked up): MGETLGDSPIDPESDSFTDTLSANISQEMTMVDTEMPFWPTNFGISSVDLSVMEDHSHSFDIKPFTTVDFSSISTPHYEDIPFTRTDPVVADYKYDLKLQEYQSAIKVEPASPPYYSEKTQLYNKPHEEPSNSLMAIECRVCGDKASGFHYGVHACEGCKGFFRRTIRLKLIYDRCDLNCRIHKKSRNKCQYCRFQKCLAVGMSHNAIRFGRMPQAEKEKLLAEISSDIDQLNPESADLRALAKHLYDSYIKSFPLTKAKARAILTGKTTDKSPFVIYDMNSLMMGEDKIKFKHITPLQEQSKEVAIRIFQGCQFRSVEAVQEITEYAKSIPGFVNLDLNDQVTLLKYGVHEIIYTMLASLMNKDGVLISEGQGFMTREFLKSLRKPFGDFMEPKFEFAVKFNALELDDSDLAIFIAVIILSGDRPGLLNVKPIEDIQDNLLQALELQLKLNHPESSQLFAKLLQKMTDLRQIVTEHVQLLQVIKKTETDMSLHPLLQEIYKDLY

With `OC[C@H]1O[C@@H](n2cnc3c2NC=NC[C@H]3O)C[C@@H]1O`, the Potency result in assay [1], in assay [2], in assay [3], in assay [4] and in assay [5] was “inactive” each time.
`NCCC(=O)[N-][C@@H](Cc1cnc[nH]1)C(=O)O.[Zn]`: the Potency result in assay [1], in assay [2], in assay [3], in assay [4] and in assay [5] was “inactive” in each case.
As for `CC[C@H](CC[C@@H](C)[C@H]1CC[C@H]2[C@@H]3CC=C4C[C@@H](O)CC[C@]4(C)[C@H]3CC[C@]12C)C(C)C`, the Potency result in assay [1], in assay [2], in assay [3], in assay [4] and in assay [5] was “inactive” throughout.
`CCCCCCCC(=O)CC[C@@H]1[C@@H](C/C=C\CCCC(=O)OC(C)C)[C@@H](O)C[C@H]1O`: the Potency entry in assay [1], in assay [3], in assay [4] and in assay [5] was “inactive” throughout.
As to `CCCCCCCCCCCCCCCC(=O)OC[C@@H](COP(=O)([O-])OCC[N+](C)(C)C)OC(=O)CCCCCCCCCCCCCCC`, the Potency entry in assay [1], in assay [2], in assay [3] and in assay [4] was “inactive” throughout. For the same compound, in assay [5], the PLD induction was -0.903% [at 1.53 µM].
In the case of `O=C(NCCNCC(O)COc1ccc(O)cc1)N1CCOCC1` (stereo not given), the Potency entry in assay [1], in assay [2], in assay [3], in assay [4] and in assay [5] was “inactive” throughout.
For `CC(O)[C@@H]1NC(=O)[C@H](CCCCN)NC(=O)[C@@H](Cc2c[nH]c3ccccc23)NC(=O)[C@H](Cc2ccccc2)NC(=O)[C@@H](NC(=O)[C@H](N)Cc2ccccc2)CSSC[C@@H](C(=O)N[C@H](CO)[C@@H](C)O)NC1=O` (stereo not given in full), the Potency entry in assay [1], in assay [2], in assay [3], in assay [4] and in assay [5] was “inactive” each time.
Turning to `c1ccc2c(CCC3CCNCC3)c[nH]c2c1`, the Potency result in assay [1], in assay [4] and in assay [5] was “inactive” throughout. Besides, the Potency in assay [2] was 11.9 µM (active).
`CN[C@@H]1[C@@H](O)[C@@H](O[C@@H]2[C@@H](O)[C@H](OC3OC(CN)=CCC3N)[C@@H](N)C[C@H]2N)OC[C@]1(C)O` (stereo not given in full): the Potency result in assay [1], in assay [2], in assay [3], in assay [4] and in assay [5] was “inactive” throughout.
Regarding `NC[C@@H]1O[C@H](O[C@H]2[C@@H](O)[C@H](O[C@@H]3[C@@H](O)[C@H](N)C[C@H](N)[C@H]3O[C@H]3O[C@H](CN)[C@@H](O)[C@H](O)[C@H]3N)O[C@@H]2CO)[C@H](N)[C@@H](O)[C@@H]1O`, the Potency entry in assay [1], in assay [2], in assay [4] and in assay [5] was “inactive” each time.
Consider `CCOc1ccc(C[C@H]2NC(=O)CCSSC[C@@H](C(=O)N3CCC[C@H]3C(=O)N[C@@H](CCCN)C(=O)NCC(N)=O)NC(=O)[C@H](CC(N)=O)NC(=O)[C@H]([C@@H](C)O)NC(=O)[C@H]([C@@H](C)CC)NC2=O)cc1` ([Mpa][dY](Et)ITNCP[Orn]G-NH2; disulfide 1-6), for which the Potency entry in assay [1], in assay [2], in assay [4] and in assay [5] was “inactive” each time.
With `Cc1cccc(C)c1N(CCCc1cccnc1)C(=O)C(C)N` (stereo not given), the Potency entry in assay [1], in assay [2], in assay [3] and in assay [4] was “inactive” in each case. In assay [5], the PLD induction is -1.49% [at 1.53 µM].
As to `CCC(C)(C)OC(=O)N[C@@H](Cc1c[nH]c2ccccc12)C(=O)N[C@@H](CCSC)C(=O)N[C@@H](CC(=O)O)C(=O)N[C@@H](Cc1ccccc1)C(N)=O`, the Potency entry in assay [1], in assay [2], in assay [3], in assay [4] and in assay [5] was “inactive” throughout.
As to `c1cnc2cc3c(cc2n1)[C@@H]1CNC[C@H]3C1`, the Potency result in assay [1], in assay [2], in assay [3], in assay [4] and in assay [5] was “inactive” throughout.
Take `C[C@H]1C[C@@H]2[C@H]([C@@H](O)C[C@@]3(C)[C@H]2CC[C@]3(O)C(=O)COC(=O)CCC(=O)O)[C@@]2(C)C=CC(=O)C=C12`: the Potency entry in assay [1], in assay [2] and in assay [4] was “inactive” in each case. In assay [5], the PLD induction is 0.704% [at 7.66 µM].
On to `CN(CC(=O)N1CCOCC1)Cc1c(Cl)cccc1NC(=O)c1ccccc1`, for which the Potency result in assay [1], in assay [4] and in assay [5] was “inactive” each time. In addition, the Potency in assay [2] was 13.3 µM (active).
As for `CCC[C@@]1(CCc2ccccc2)CC(O)=C([C@H](CC)c2cccc(NS(=O)(=O)c3ccc(C(F)(F)F)cn3)c2)C(=O)O1`, the Potency result in assay [1] and in assay [3] was “inactive” in each case. For the same compound, the PLD induction in assay [5] was -4.07% [at 7.66 µM].
Turning to `CCCCOC(=O)C(=O)Nc1cccc(-c2nn[nH]n2)c1`, the Potency entry in assay [1], in assay [2], in assay [3], in assay [4] and in assay [5] was “inactive” each time.
Turning to `CC(=O)O[C@H]1CC[C@@]2(C)C(=CC[C@@H]3[C@@H]2CC[C@]2(C)C(c4cccnc4)=CC[C@@H]32)C1`, the Potency entry in assay [1], in assay [3], in assay [4] and in assay [5] was “inactive” each time.
Consider `CC1(C)S[C@@H]2[C@H](NC(=O)C(C(=O)Oc3ccc4c(c3)CCC4)c3ccccc3)C(=O)N2[C@H]1C(=O)O` (stereo not given in full), for which the Potency result in assay [1], in assay [3], in assay [4] and in assay [5] was “inactive” each time.
On to `CCN(CC)CCOC(=O)c1ccc(N)cc1Cl`, for which the Potency entry in assay [1], in assay [3], in assay [4] and in assay [5] was “inactive” in each case.
As for `CCC(=O)Oc1ccc2c(c1)CC[C@@H]1[C@@H]2CC[C@]2(C)[C@@H](OC(=O)CC)CC[C@@H]12`, the Potency entry in assay [1], in assay [2], in assay [4] and in assay [5] was “inactive” throughout.
Consider `CC(=O)O[C@H]1C[C@@H]2CC[C@@H]3[C@H](CC[C@@]4(C)[C@H]3C[C@H](N3CC[N+](C)(C)CC3)[C@@H]4OC(C)=O)[C@@]2(C)C[C@@H]1N1CC[N+](C)(C)CC1`, for which the Potency result in assay [1], in assay [3], in assay [4] and in assay [5] was “inactive” in each case.
Regarding `CC(=O)OCC(=O)[C@@]1(O)[C@H](C)C[C@H]2[C@@H]3C[C@H](F)C4=CC(=O)C=C[C@]4(C)[C@H]3[C@@H](O)C[C@@]21C`, the Potency result in assay [1], in assay [3], in assay [4] and in assay [5] was “inactive” in each case.
Take `COc1cc(C[C@@H]2NCCc3cc(O)c(O)cc32)cc(OC)c1OC`: the Potency entry in assay [1], in assay [3], in assay [4] and in assay [5] was “inactive” throughout.
